Compound activity: PubChem, several laboratories
cardiac RTF act: cardiac RTF calcium sensitivity activators, primary screen, biochemical, IANBD-TnC fluorescence, EC20 calcium | IANBD-labeled TnC RTF fluorescence at EC20 calcium; 0% EC20 calcium, 100% full calcium | Troponin I, cardiac muscle (Homo sapiens) + Troponin T, cardiac muscle (Homo sapiens) + … | activation, % at 7.2 µM | hit rate 0.24% among 340,000 | AID 493008, 2010;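 active means activation above the mean over all tested compounds plus 3 SD, cut at about 30% in these data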;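 further: rise in fluorescence read as greater calcium sensitivity of cardiac thin filaments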
CRFR2-BP antag: antagonists of CRF-BP/CRF-R2 complex, primary screen, cell-based, HEK293, calcium dye fluorescence, uHTS; CRF-induced calcium fluorescence; AID 588475, 2011; inhibition, % at 11.8 µM; hit rate 0.59% among 350,000;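 active means inhibition of the ligand-induced calcium signal above about 50% at the single tested concentration, limit read from the data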
Myeloid diff 2: induction of myeloid progenitor differentiation, primary screen, cell-based, flow cytometry, MLPCN library; ER-HoxA9 myeloid progenitors, lysozyme-GFP differentiation; hit rate 1% among 360,000; calls only at 10 µM; AID 624256, 2012;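 active means normalized GFP-positive differentiation at or above the plate's own cutoff, the solvent-only control mean plus 3 SD; inconclusive means no clear call, values can overlap the other calls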;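 further: cells exposed to compound for four days before flow analysis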
CRFBP-R2 agonist: agonists of CRF-BP/CRF-R2 complex, primary screen, cell-based, HEK293, calcium dye fluorescence, uHTS; CRF-binding protein / CRF receptor 2 complex (human); calcium dye fluorescence (FLIPR); percent of saturating CRF peptide response; activation, % at 13.2 µM; hit rate 0.46% among 350,000;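 active means activation of at least 50%, plus an integration ratio under a set limit after plate pattern correction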;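 further: plate controls were neutral control wells without compound for no effect and CRF at EC100 for full effect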
RTF Ca sens inh: cardiac RTF calcium sensitivity inhibitors, primary screen, biochemical, IANBD-TnC fluorescence, EC70 calcium. hit rate 0.12% among 340,000. IANBD-labeled cardiac RTF, Ca2+ fluorescence. AID 493244, 2011. inhibition, % at 7.15 µM. Troponin I, cardiac muscle (Homo sapiens) + Troponin T, cardiac muscle (Homo sapiens) + …;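 active means inhibition above the mean inhibition of all tested compounds plus 3 SD, cut at about 17% in these data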;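 further: assay run at fixed EC70 calcium of 1.6 mM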
Myeloid diff CP1: inducers of myeloid progenitor differentiation, confirmation, cell-based, GFP/Mac1 flow cytometry, cherry pick 01; shares compounds with Myeloid diff 2; AID 651706, 2012; calls only; hit rate 2% among 2,300; ER-HoxA9 myeloid progenitors, GFP/Mac1 double-positive flow;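 active means share of green or green-and-red cells above 9 and 9% in run 1 or 4 and 3% in run 2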
GFP autofluor: compound fluorescence in myeloid differentiation counter-screen. shares compounds with Myeloid diff 2. ER-HoxA9 myeloid progenitors, no estrogen, GFP autofluorescence flow cytometry; vehicle wells 0%, positive control 100%. fluorescence response, % (test concentration not listed). hit rate 7.4% among 2,300. AID 651707;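 active means over 5% cells positive for green fluorescent reporter, or over 2% positive for both it and APC stain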;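 further: range taken on the double positive population between DMSO and positive control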
The depositor's hits bear a star. A selection: hits, their analogues and other compounds. The true share with any hit is near 2.2%.

For Cn1cc(-c2cnc3c(NC=O)cc(-c4cccc(C(F)(F)F)c4)cn23)cn1 the results were Myeloid diff 2 active, Myeloid diff CP1 inactive and GFP autofluor 1.6.
Screening CCCOC(=O)c1c(NC(=O)CCCn2nc([N+](=O)[O-])c(Cl)c2C)sc(C(=O)OC)c1C returned cardiac RTF act 6.5, CRFR2-BP antag 4.9, Myeloid diff 2 inactive, CRFBP-R2 agonist 2.6, RTF Ca sens inh -11.3, Myeloid diff CP1 inactive and GFP autofluor 0.0.
COc1ccccc1NC(=O)COC(=O)/C=C/c1cccs1 was read as cardiac RTF act -2.8, CRFR2-BP antag 8.9, Myeloid diff 2 inactive, CRFBP-R2 agonist -0.5 and RTF Ca sens inh 0.0.
`COc1ccc(C2=NN(C(=O)CSC3=NN4CCCC(=O)N=C4S3)C(c3cccc(OC)c3OC)C2)cc1` (stereo not drawn) gave cardiac RTF act 5.4, CRFR2-BP antag -16.4, Myeloid diff 2 inactive, CRFBP-R2 agonist 1.0 and RTF Ca sens inh -4.5.
Cc1ccc(S(=O)(=O)NCc2ccco2)cc1C(N)=O was read as cardiac RTF act -0.5, CRFR2-BP antag 0.7, Myeloid diff 2 active, CRFBP-R2 agonist -0.6, RTF Ca sens inh -5.8, Myeloid diff CP1 inactive and GFP autofluor 0.4.
Cc1ccsc1CNC(=O)C1(C)CCN1C(C)C (stereo not drawn) was read as Myeloid diff 2 inactive.
Screening CC(=O)Nc1ccc(-c2ccnc3c2CC(C)(C(=O)Nc2cccc(Oc4ccccc4)c2)O3)cc1 (stereo not drawn) returned Myeloid diff 2 inactive.
For Cc1ccc([C@H]2C[C@@H](O)[C@H](n3cc(COC(=O)c4ccccc4)nn3)CN2Cc2cccs2)cc1 the results were CRFR2-BP antag -3.7, Myeloid diff 2 inactive, CRFBP-R2 agonist 9.2, Myeloid diff CP1 inactive and GFP autofluor 0.0.
`Cc1cc(C)nc(-n2ncc3c2CC(c2ccc(F)cc2)CC3=O)n1` (stereo not drawn) gave cardiac RTF act 3.1, CRFR2-BP antag -4.2, Myeloid diff 2 inactive, CRFBP-R2 agonist -4.5, RTF Ca sens inh -2.2, Myeloid diff CP1 inactive and GFP autofluor 0.0.
Cc1cc(C)nc(SCc2ccc(C(=O)N/N=C/c3ccccn3)cc2)n1 was read as cardiac RTF act 3.6, CRFR2-BP antag 0.3, Myeloid diff 2 inactive, CRFBP-R2 agonist -0.2, RTF Ca sens inh -5.4, Myeloid diff CP1 inactive and GFP autofluor 0.4.
O=C(COc1ccc(S(=O)(=O)NC2CCCCC2)cc1Cl)NCC1CCCO1 (stereo not drawn) was read as cardiac RTF act 4.5, CRFR2-BP antag -4.2, Myeloid diff 2 inactive, CRFBP-R2 agonist 1.7 and RTF Ca sens inh -2.4.
Screening COc1ccc(C(=O)OCc2cc(C)ccc2C)cc1S(=O)(=O)N1CCCC1 returned cardiac RTF act -0.1, CRFR2-BP antag 5.6, Myeloid diff 2 active, CRFBP-R2 agonist 2.3, RTF Ca sens inh 3.0, Myeloid diff CP1 inactive and GFP autofluor 0.0.
COc1cccc(CCNC(=O)CCc2nnc(Cc3cc(OC)ccc3OC)o2)c1 was read as cardiac RTF act -0.8, CRFR2-BP antag 9.0, Myeloid diff 2 inactive, CRFBP-R2 agonist -0.4 and RTF Ca sens inh -5.3.
`Cc1cccc(N2CCN(C(=O)NCc3ccc(Cl)cc3)CC2)c1` gave cardiac RTF act -3.2, CRFR2-BP antag 0.9, Myeloid diff 2 inactive, CRFBP-R2 agonist -1.1, RTF Ca sens inh -12.2, Myeloid diff CP1 inactive and GFP autofluor 0.0.
Screening Cc1nc2c(-c3ccccc3)c(C)nn2c(N)c1-c1ccccc1 returned cardiac RTF act 3.3, CRFR2-BP antag -12.8, Myeloid diff 2 inactive, CRFBP-R2 agonist 2.6 and RTF Ca sens inh 14.3.
Screening CC(=O)NC1CCCN(O)C(=O)/C=C(\C)CCOC(=O)C(NC(C)=O)CCCN(O)C(=O)/C=C(\C)CCOC(=O)C(NC(C)=O)CCCN(O)C(=O)/C=C(\C)CCOC1=O (stereo not drawn) returned CRFR2-BP antag -2.3, Myeloid diff 2 inactive and CRFBP-R2 agonist -0.6.
CC1CCc2c(sc(Nc3nc4c(F)cccc4s3)c2C(N)=O)C1 (stereo not drawn) was read as cardiac RTF act 7.9, CRFR2-BP antag -45.5, Myeloid diff 2 active, CRFBP-R2 agonist 12.7, RTF Ca sens inh 0.7, Myeloid diff CP1 inactive and GFP autofluor 6.4*.
For COc1cccc(-c2nn(-c3ccccc3)cc2/C=C(/NC(=O)c2ccccc2)C(=O)O)c1 the results were cardiac RTF act 5.7, CRFR2-BP antag 6.6, Myeloid diff 2 inactive, CRFBP-R2 agonist -0.7 and RTF Ca sens inh -7.2.
`COc1ccc(C(=O)NNC(=S)NC(=O)c2ccc(Br)o2)cc1OC` gave cardiac RTF act -1.1, CRFR2-BP antag -9.1, Myeloid diff 2 inactive, CRFBP-R2 agonist 10.0 and RTF Ca sens inh 3.2.
Screening COc1cc2ccccc2cc1C(=O)O returned cardiac RTF act 2.7, CRFR2-BP antag 0.5, Myeloid diff 2 inactive, CRFBP-R2 agonist -0.1 and RTF Ca sens inh 2.1.
For Cc1c(OCC(=O)NCc2ccccn2)ccc2c(-c3ccccc3)cc(=O)oc12 the results were cardiac RTF act 11.2, CRFR2-BP antag 2.6, Myeloid diff 2 active, CRFBP-R2 agonist -1.4, RTF Ca sens inh -7.4, Myeloid diff CP1 inactive and GFP autofluor 0.0.
`CC1(C(=O)NS(=O)(=O)Cc2cccc(Cl)c2)CCN1C(=O)C1(c2ccc(Cl)cc2)CCC1` (stereo not drawn) gave Myeloid diff 2 inactive.
`Cc1ccc(NS(=O)(=O)c2cccc(C(=O)NNC(=O)c3ccco3)c2)c(C)c1` gave cardiac RTF act -5.6, CRFR2-BP antag 2.7, Myeloid diff 2 active, CRFBP-R2 agonist -1.5, RTF Ca sens inh 1.4, Myeloid diff CP1 inactive and GFP autofluor 0.0.
For NNc1nc2c(F)cc(F)cc2s1 the results were cardiac RTF act 4.6, CRFR2-BP antag 7.9, Myeloid diff 2 active, CRFBP-R2 agonist -0.5, RTF Ca sens inh -20.7, Myeloid diff CP1 inactive and GFP autofluor 0.0.
Screening CC(C)CC(=O)c1c[nH]c(C(=O)NCCc2ccccn2)c1 returned cardiac RTF act 4.2, CRFR2-BP antag 19.8, Myeloid diff 2 inactive, CRFBP-R2 agonist -2.1, RTF Ca sens inh -2.5, Myeloid diff CP1 inactive and GFP autofluor 0.0.
For CSc1ccccc1NC(=O)Nc1ccc(Cl)cc1 the results were cardiac RTF act 6.0, CRFR2-BP antag -29.1, Myeloid diff 2 inactive, CRFBP-R2 agonist 2.8, RTF Ca sens inh -4.5, Myeloid diff CP1 inactive and GFP autofluor 0.0.
